# Measured values from PubChem BioAssay AID618 (Sanford-Burnham Center for Chemical Genomics, 2007).
# Hit rate of the full screen: of about 87,000 compounds, about 540 (0.62%) were called active. The rule behind the calls is not given here. Only a selection was taken, and actives are over-represented in it overall. Measured potencies and affinities stand elsewhere.
# Assay: inhibitors of MT1-MMP promoter transcription, cell-based, luciferase reporter, luminescence (AID 618);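 note: actives suppress MT1-MMP promoter-driven transcription so potencies describe inhibitors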
# Details: MT1-MMP promoter luciferase reporter cells
row,SMILES,outcome
1,Cc1cc(C(=O)COC(=O)c2n[nH]c3ccccc23)c(C)n1CC1CCCO1 (stereo unspecified),inactive
2,C=C(C)Cn1c(CCNC(=O)C(C)(C)C)nc2ccccc21,inactive
3,O=S(=O)(c1ccc(Oc2ccc(S(=O)(=O)N3CCOCC3)cc2)cc1)N1CCOCC1,inactive
4,CCOc1ccc2nc(-c3ccccc3)[nH]c2c1,inactive
5,O=C1C2CC=C(Cl)CC2C(=O)N1CCc1ccccc1 (stereo unspecified),inactive
6,O=C(CN1CCCCC1)N1c2ccccc2CCc2ccccc21,inactive
7,NS(=O)(=O)c1ccc(Nc2nc(-c3ccc4ccccc4c3)cs2)cc1,inactive
8,O=C(CCCOc1ccccc1)N1CCN(c2ccccc2)CC1,inactive
9,Cc1ccc(-c2cc(=O)[nH][nH]2)c(C)c1,inactive
10,COC(=O)c1ccccc1NC(=O)CN1CCC(NC(=O)c2ccccc2C)CC1,inactive
11,Cc1ccc(/C=C/C(=O)c2ccccc2)cc1,inactive
12,CCCc1ccc(-c2cc(N)n[nH]2)cc1,inactive
13,Cc1oc(-c2ccccc2)cc1C(N)=O,inactive
14,O=C(C1CCCCC1)N(Cc1ccccc1)c1ccccn1,inactive
15,COc1ccc(C)cc1S(=O)(=O)N1CCC(C(=O)NCCC2=CCCCC2)CC1,inactive
16,Cc1ccc(NC(=O)c2ccc(S(=O)(=O)N3CCCC3)cc2)cc1,inactive
17,Cc1cc(C)n(-c2nnc(C)n2/N=C/c2cc(Br)ccc2OCc2ccccc2)n1,inactive
18,COC(=O)CCn1nnc(-c2ccc(C)cc2)n1,inactive
19,COc1cccc(NC2=NCC(=O)N2Cc2cccs2)c1,inactive
20,COc1ccc(OC)c(C2=Nn3c(nnc3-c3cc(OC)c(OC)c(OC)c3)SC2)c1,inactive
21,CCC(C)NS(=O)(=O)c1ccc(NC(=O)c2c(-c3ccccc3)noc2C)cc1 (stereo unspecified),inactive
22,Cc1ccsc1C(=O)OCC(=O)c1cc(C)n(CC2CCCO2)c1C (stereo unspecified),active
23,O=C(Nc1cnccn1)c1ccncc1,inactive
24,NC(=O)CSc1nnnn1-c1ccc2c(c1)OCCO2,inactive
25,CCCn1c(=O)c2c(c3ccccc31)OCC(=O)N2,inactive

row,SMILES,outcome
1,COc1ccc(-c2c(C)n([O-])c(C)c(C)[n+]2=O)cc1,inactive
2,Cc1cc(NC(=O)c2ccc3c(c2)OCO3)no1,inactive
3,O=C(Cn1nc(-c2ccc(Cl)cc2)c2ccccc2c1=O)NCC1CCCO1 (stereo unspecified),inactive
4,CC(C)CNC(=O)c1ccccc1NC(=O)c1ccccc1N(C)S(C)(=O)=O,inactive
5,CCOc1ccc(OCc2cccc(C(=O)N3CCCC3)c2)cc1,inactive
6,Cc1ccc(NC(=O)c2c(C)nc(Nc3nc4ccccc4o3)nc2C)cc1,inactive
7,CCc1ccc2oc(-c3cc(N)cc(C)c3O)nc2c1,inactive
8,CC(=O)c1c(C)[nH]c(C(=O)Nc2cc(C)cc(C)c2)c1C,inactive
9,COc1ccc(-c2noc(-c3cccc(Cl)c3)n2)cc1OC,inactive
10,CCCC(=O)Nc1cnc(NC(=O)c2cccc(F)c2)cc1C,inactive
11,Cc1cccc(-n2ncc(C#N)c2N)c1,inactive
12,CCOC(=O)c1sc2nc(-c3ccco3)c3c(c2c1N)CC(C)(C)OC3,inactive
13,c1ccc(-c2n[nH]c(-c3ccccn3)n2)cc1,inactive
14,Cc1c(C(=O)OC2CCC(C)CC2)[nH]c2c1C(=O)CCC2 (stereo unspecified),inactive
15,CCN1C(c2ccc(F)cc2)=CS/C1=C(\C#N)c1nnc2n1-c1ccccc1SC2,inactive
16,CCOc1cccc(-c2nc3cc(C)ccc3o2)c1,inactive
17,COc1ccc(S(=O)(=O)N2C3CCC2CC(NC(=O)NC2CCCCC2)C3)cc1 (stereo unspecified),inactive
18,COCCNC(=O)C(c1cccs1)N(Cc1cccs1)C(=O)Cn1nnc2ccccc21 (stereo unspecified),inactive
19,CC1=CC(C)(C)Nc2ccc(OC(=O)CN3C(=O)C4CCCCC4C3=O)cc21 (stereo unspecified),inactive
20,O=C1[C@@H]2C(c3ccccc3Cl)=NO[C@@H]2C(=O)N1Cc1ccccc1,inactive
21,O=C(OCc1csc(-c2ccccc2)n1)c1cccs1,inactive
22,CCOc1ccc(OCc2cccc(C(=O)N3CCOCC3)c2)cc1,active
23,C=C(c1ccc(OC)cc1)c1ccc(OC)cc1,inactive
24,COc1ccc(CNC(=O)Nc2ccc(C)cc2)cc1,inactive
25,O=C(Oc1ccc2ccccc2c1)c1ccccc1,inactive

row,SMILES,outcome
1,CCCNCC(O)COc1ccccc1C(=O)CCc1ccccc1 (stereo unspecified),active
2,O=C1CC(N2CCC(c3nc4ccccc4o3)CC2)C(=O)N1c1ccc(Cl)cc1 (stereo unspecified),inactive
3,COC(=O)c1ccc(-c2nc3ccccc3o2)cc1,inactive
4,CC1=CC(C)(C)N(C(=O)CN2C(=O)c3ccccc3C2=O)c2ccccc21,inactive
5,CC1CCc2nc(NC(=O)c3ccco3)sc2C1 (stereo unspecified),active
6,Cc1cccc(-c2c3c(=O)n(C)c(=O)n(C)c3c3c(C)cc(C)nn23)c1,inactive
7,CC(C)Oc1ccc(C2c3c(oc4ccccc4c3=O)C(=O)N2CCCN2CCOCC2)cc1 (stereo unspecified),inactive
8,CC(C)(C)C(=O)Nc1ccc2oc(-c3cc(F)c(F)cc3Cl)nc2c1,inactive
9,c1cc(-c2noc(-c3ccc4c(c3)OCO4)n2)ccn1,inactive
10,CCOc1ccc(-c2cc(CCCC(=O)NCCc3ccc(OC)c(OC)c3OC)no2)cc1,inactive
11,Cc1noc(C)c1CSc1nnc2scc(-c3ccc(Cl)cc3)n12,inactive
12,CCOC(=O)N1CCN(c2nc(-c3ccc(OC)cc3)no2)CC1,inactive
13,Cc1cc(Nc2ccccc2N2CCOCC2)n2ncnc2n1,inactive
14,O=C(c1cn(-c2ccccc2)nc1-c1ccncc1)N1CCCCC1,inactive
15,COc1ccc(/C=N/n2c(N)nc3ccccc32)cc1OC,inactive
16,CC1=CC(C)(C)N(S(=O)(=O)c2ccc(C)cc2)c2ccc(C)cc21,active
17,COc1ccc(-c2nnc3n2N=C(c2ccccc2)CS3)cc1OC,inactive
18,CC(=O)Nc1ccc(NC(=O)C2CCCN(c3ncccn3)C2)cc1 (stereo unspecified),inactive
19,Nc1cccc(-c2nc3ccccc3s2)c1,inactive
20,Cc1ccc2oc(-c3ccco3)nc2c1,inactive
21,CCn1c(SCC(=O)NCC(=O)Nc2ccc(F)cc2)nnc1-c1cccs1,inactive
22,COc1ccc(CCN(C(=O)c2ccccc2)C2=CC3CCC(C2)N3C)cc1OC (stereo unspecified),inactive
23,CCC1=C/C(=C/N(C)c2ccccc2)C(=O)S1,inactive
24,O=S(=O)(c1ccc(S(=O)(=O)N2CCCC2)cc1)N1CCCCCC1,inactive
25,CCOC(=O)c1[nH]c(C)c(C(=O)Nc2ccc(C)cc2C)c1C,inactive

row,SMILES,outcome
1,O=C(Nc1nc2ccccc2s1)c1ccc(Cl)s1,inactive
2,Cc1nc2ccccc2c(=O)n1/N=C/c1ccc(N(C)C)cc1,inactive
3,CCn1cc(C(=O)N2CCCC2)c(=O)c2cc(S(=O)(=O)N(C)C)ccc21,inactive
4,CN(C)c1ccc(-c2noc(-c3ccccc3O)n2)cc1,active
5,Cc1cc(C(C)(C)C)oc1C(=O)Nc1ccc(CC(=O)O)cc1,inactive
6,Nc1ccc(-c2nc3c(Cl)c(N)ccc3[nH]2)cc1,inactive
7,CN1CCN(CCCN2c3ccccc3Sc3ccc(C(F)(F)F)cc32)CC1,inactive
8,Cc1nc2cc(-c3cccc(F)c3)nn2c(C)c1CCC(=O)N1CCN(c2ccccn2)CC1,inactive
9,Cc1ccccc1-c1nc2cc(N)ccc2o1,inactive
10,Cc1cc(C(=O)CN2C(=O)c3ccccc3C2=O)c(C)n1Cc1cccs1,inactive
11,O=C(O)c1cccc(NC(=O)C2CCCO2)c1 (stereo unspecified),inactive
12,COc1ccc(-c2nc(-c3ccccc3)no2)c(OC)c1,active
13,CCc1c(-c2ccccc2)nc2nc(C)c(C)nn12,inactive
14,O=C(O)C1CCN(S(=O)(=O)c2ccc(Oc3ccccc3)cc2)CC1,inactive
15,Nc1nc(Nc2cccc(F)c2)nc2ccccc12,inactive
16,COc1ccc(-c2cc(C(F)(F)F)nc(S(C)(=O)=O)n2)cc1,inactive
17,Cc1ccc(-c2nnc(SCC(=O)N3CCCC3)o2)cc1C,inactive
18,CCOC(=O)c1[nH]c2c(c1C)C(=O)CC(c1ccco1)C2 (stereo unspecified),active
19,COc1ccc(Cl)cc1NS(=O)(=O)c1ccc(S(=O)(=O)N2CCCC2)cc1,inactive
20,Cc1cc2c(c(=O)n1C1CC1)C(c1cccc(Cl)c1)C(C#N)=C(N)O2 (stereo unspecified),inactive
21,COc1ccccc1OCC(=O)Nc1nc(-c2ccc(S(=O)(=O)N3CCOCC3)cc2)cs1,inactive
22,CC(C)c1nc(=S)c2ccccc2[nH]1,inactive
23,CCN(CC)C(=O)N1CCn2c(nc3ccccc32)C1,inactive
24,CCCCCC(=O)N(O)C1CC(=O)N(c2ccccc2)C1=O (stereo unspecified),inactive
25,Cc1oc(-c2nc3ccccc3n2C)cc1C(=O)c1ccccc1,active

row,SMILES,outcome
1,O=C(Nc1cnccn1)c1cccc(C(F)(F)F)c1,inactive
2,CCCNC(=O)NC(C)C12CC3CC(CC(C3)C1)C2 (stereo unspecified),inactive
3,O=C(Nc1ccc(CN2CCOCC2)cc1)c1cccc(F)c1,inactive
4,COc1ccc(C(c2sc3nc(C)nn3c2O)N2CC(C)OC(C)C2)cc1OC (stereo unspecified),inactive
5,Nc1ccc2oc(-c3ccccn3)nc2c1,inactive
6,Cc1cccc(C)c1NC(=O)Cn1c(CN2CCCCC2)nc2ccccc2c1=O,inactive
7,CCC1CCCCN1S(=O)(=O)c1ccc(NC(=O)CSc2ncccc2C(=O)O)cc1 (stereo unspecified),inactive
8,CC1CCN(C(=S)c2ccc3c(c2)OCO3)CC1,inactive
9,O=C(CN1CCOCC1)Nc1c2c(nc3ccccc13)N(Cc1ccccc1)CC2,inactive
10,COc1ccc(-c2c/c(=N\c3nc(-c4ccccc4)c(C)s3)c3ccccc3o2)cc1O,active
11,c1ccc(Sc2ncnc3c2oc2ccccc23)cc1,inactive
12,Cc1ccc(S(=O)(=O)n2nc(-c3ccc(Cl)cc3)nc2NCc2ccco2)cc1,inactive
13,O=C(CCN1CCN(c2ccccc2)CC1)Nc1ccc(Cl)cc1,inactive
14,CCOCCCNC(=O)c1ccc(OC)cc1,inactive
15,Cc1nnc(NCCc2ccccc2)[nH]c1=O,inactive
16,COc1cccc(NC(=O)CCN2C(=O)c3ccccc3S2(=O)=O)c1,inactive
17,CN(C)S(=O)(=O)c1ccc2nc(NC(=O)c3cccs3)sc2c1,inactive
18,Cc1ccc(CNC(=O)[C@H]2C[C@@H]2[C@H](NP(=O)(c2ccccc2)c2ccccc2)c2ccccc2)o1,inactive
19,CCOc1ccccc1C1CC(=O)Nc2cc3c(cc21)OCO3 (stereo unspecified),active
20,COc1ccccc1NC(=O)CN1C(=O)NC(C)(C)C1=O,inactive
21,Cc1ccc(Cn2c(NCCc3ccccc3)nc3c2c(=O)n(C)c(=O)n3C)cc1,inactive
